Measured values from PubChem BioAssay (Tox21).
“And” between values parts separate entries of the source, which are not always exact repeats. Equal values may be shown once. Results filed as inconclusive are left out. The source made the active and inactive calls. Unless noted, calls come from the whole dose curve; as a rule, active = well fitted curve in the direction sought with a large enough effect in the repeat runs; inconclusive = weak or mixed curves; inactive = no such curve, though single readings can be large; an effect the other way counts as inactive or inconclusive.

Key:
[1] = qHTS assay to identify small molecule agonists of the androgen receptor (AR) signaling pathway in the presence of an antagonist - cell viability counter screen (AID 1259379); note: nearly all actives have a fitted effect of over 25% in size; note: potency is the fitted concentration of half-maximal effect
How it was run: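 Cytotoxicity is assessed by CellTiter-Fluor in MDA-kb2 cells carrying an MMTV-driven luciferase reporter. Cells receive 3.0uM nilutamide plus compounds at 15 concentrations and incubate 16 hr at 37C without CO2 before fluorescence reading.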

[2] = qHTS assay to identify small molecule agonists of the estrogen receptor beta (ER-beta) signaling pathway - cell viability counter screen (AID 1259380); note: nearly all actives have a fitted effect of over 30% in size; note: potency is the fitted concentration of half-maximal effect
How it was run: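 Cytotoxicity is measured in parallel with the reporter screen: after 16 hr compound exposure at 37C and a 2 hr LiveBLAzer step, CellTiter-Glo is added to the same ER-beta-UAS-bla HEK293T wells and luminescence read after 30 min.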

[3] = qHTS assay to identify small molecule antagonists of the estrogen receptor beta (ER-beta) signaling pathway - cell viability counter screen (AID 1259382); note: nearly all actives have a fitted effect of over 55% in size; note: potency is the fitted concentration of half-maximal effect
How it was run: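 Cytotoxicity counter screen multiplexed with the beta-lactamase antagonist assay: GripTite HEK293T ER-beta-bla cells were treated 16 hr with test chemicals in the presence of 1nM 17-beta-estradiol, and viability was measured by CellTiter-Glo.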

[4] = molecular target: Estrogen receptor (Homo sapiens) (UniProt P03372); experiment: qHTS assay to identify small molecule agonists of the estrogen receptor alpha (ER-alpha) signaling pathway in the presence of an antagonist (AID 1259383; calls by dose curve; note: top concentration of the series differs between compounds; nearly all actives have a fitted effect of over 15% in size)
Sequence of Estrogen receptor (Homo sapiens) (P03372 whole entry, looked up): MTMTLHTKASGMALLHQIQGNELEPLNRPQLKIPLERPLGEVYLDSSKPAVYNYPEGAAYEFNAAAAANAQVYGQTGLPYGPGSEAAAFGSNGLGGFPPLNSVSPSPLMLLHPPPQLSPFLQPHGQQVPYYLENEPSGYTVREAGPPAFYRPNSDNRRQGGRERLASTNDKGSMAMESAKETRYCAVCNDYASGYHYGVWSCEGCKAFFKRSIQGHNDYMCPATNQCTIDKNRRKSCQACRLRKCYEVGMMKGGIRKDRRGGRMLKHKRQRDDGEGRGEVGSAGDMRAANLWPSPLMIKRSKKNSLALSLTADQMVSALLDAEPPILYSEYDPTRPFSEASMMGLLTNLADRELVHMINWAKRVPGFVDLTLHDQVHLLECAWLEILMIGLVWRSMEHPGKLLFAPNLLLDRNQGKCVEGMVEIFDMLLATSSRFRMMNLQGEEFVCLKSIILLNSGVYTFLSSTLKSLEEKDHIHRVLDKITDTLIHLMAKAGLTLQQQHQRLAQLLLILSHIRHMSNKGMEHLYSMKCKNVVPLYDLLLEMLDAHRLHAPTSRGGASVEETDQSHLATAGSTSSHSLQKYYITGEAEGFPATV
How it was run: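 Agonist-mode confirmation in the presence of the ER antagonist ICI-182,780 at 10.0nM final. Breast-derived VM7Luc4E2 reporter cells were exposed to compounds for 22hr, and ERE-driven luciferase was quantified by luminescence.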

[5] = qHTS assay to identify small molecule agonists or antagonists of the thyroid stimulating hormone receptor (TSHR) signaling pathway - wild type cell line counter screen (AID 1259384; calls by dose curve)
How it was run: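 Counter screen in untransfected Hek293: compounds (15-point titration, triplicate) plus phosphodiesterase inhibitor Ro20-1724 added after 18 h plating; 30 min RT. Intracellular cAMP via competitive d2/cryptate immunoassay, 1 h incubation.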

[6] = molecular target: Thyrotropin receptor (Homo sapiens) (UniProt P16473); experiment: qHTS assay to identify small molecule antagonists of the thyroid stimulating hormone receptor (TSHR) signaling pathway (AID 1259385; calls by dose curve; note: nearly all actives have a fitted effect of over 20% in size; note: potency is the fitted concentration of half-maximal effect)
Sequence of Thyrotropin receptor (Homo sapiens) (P16473 whole entry, looked up): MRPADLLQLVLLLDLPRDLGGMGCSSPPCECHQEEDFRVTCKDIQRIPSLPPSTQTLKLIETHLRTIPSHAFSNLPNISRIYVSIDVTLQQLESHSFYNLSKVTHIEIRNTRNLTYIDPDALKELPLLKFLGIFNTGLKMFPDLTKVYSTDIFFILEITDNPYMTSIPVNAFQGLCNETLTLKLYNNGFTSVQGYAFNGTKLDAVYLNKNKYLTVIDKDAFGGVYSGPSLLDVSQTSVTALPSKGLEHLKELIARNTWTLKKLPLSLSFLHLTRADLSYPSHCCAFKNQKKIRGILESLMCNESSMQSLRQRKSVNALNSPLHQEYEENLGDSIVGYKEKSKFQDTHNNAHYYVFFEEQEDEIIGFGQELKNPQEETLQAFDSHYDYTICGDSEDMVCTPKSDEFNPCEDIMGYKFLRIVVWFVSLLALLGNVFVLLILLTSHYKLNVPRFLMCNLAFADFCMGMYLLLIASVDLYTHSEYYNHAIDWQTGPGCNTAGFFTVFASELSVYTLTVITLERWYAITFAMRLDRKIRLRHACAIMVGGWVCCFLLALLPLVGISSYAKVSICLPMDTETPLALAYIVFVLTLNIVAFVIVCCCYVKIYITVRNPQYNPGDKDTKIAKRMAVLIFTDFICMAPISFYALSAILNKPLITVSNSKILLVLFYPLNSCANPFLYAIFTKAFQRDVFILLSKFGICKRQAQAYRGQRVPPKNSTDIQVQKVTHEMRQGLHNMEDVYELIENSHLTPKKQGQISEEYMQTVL
How it was run: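 Antagonist mode: compound-treated TSHR-expressing HEK293 cells were stimulated with 1.5 ng/mL TSH (final) in presence of Ro20-1724 for 30 min at RT. HTRF cAMP detection after 1 h; each compound tested at 15 concentrations, triplicate.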

[7] = qHTS assay to identify small molecule agonists of the estrogen receptor alpha (ER-alpha) signaling pathway in the presence of an antagonist - cell viability counter screen (AID 1259386);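 note: series mostly up to about 92 µM; cells exposed to compounds for 22 h at 37 °C before the viability read; nearly all actives have a fitted effect of over 30% in size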
How it was run: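 Cytotoxicity was measured in parallel with the ERE-luciferase agonist screen, in the same wells. The cells were VM7Luc4E2, which endogenously express ER-alpha, and treatment was with compounds plus 10.0nM ICI-182,780 for 22hr.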

[8] = molecular target: Progesterone receptor (Homo sapiens) (UniProt P06401); experiment: qHTS assay to identify small molecule agonists of the progesterone receptor (PR) signaling pathway (AID 1346784; calls by dose curve; note: nearly all actives have a fitted effect of over 30% in size)
Sequence of Progesterone receptor (Homo sapiens) (P06401 whole entry, looked up): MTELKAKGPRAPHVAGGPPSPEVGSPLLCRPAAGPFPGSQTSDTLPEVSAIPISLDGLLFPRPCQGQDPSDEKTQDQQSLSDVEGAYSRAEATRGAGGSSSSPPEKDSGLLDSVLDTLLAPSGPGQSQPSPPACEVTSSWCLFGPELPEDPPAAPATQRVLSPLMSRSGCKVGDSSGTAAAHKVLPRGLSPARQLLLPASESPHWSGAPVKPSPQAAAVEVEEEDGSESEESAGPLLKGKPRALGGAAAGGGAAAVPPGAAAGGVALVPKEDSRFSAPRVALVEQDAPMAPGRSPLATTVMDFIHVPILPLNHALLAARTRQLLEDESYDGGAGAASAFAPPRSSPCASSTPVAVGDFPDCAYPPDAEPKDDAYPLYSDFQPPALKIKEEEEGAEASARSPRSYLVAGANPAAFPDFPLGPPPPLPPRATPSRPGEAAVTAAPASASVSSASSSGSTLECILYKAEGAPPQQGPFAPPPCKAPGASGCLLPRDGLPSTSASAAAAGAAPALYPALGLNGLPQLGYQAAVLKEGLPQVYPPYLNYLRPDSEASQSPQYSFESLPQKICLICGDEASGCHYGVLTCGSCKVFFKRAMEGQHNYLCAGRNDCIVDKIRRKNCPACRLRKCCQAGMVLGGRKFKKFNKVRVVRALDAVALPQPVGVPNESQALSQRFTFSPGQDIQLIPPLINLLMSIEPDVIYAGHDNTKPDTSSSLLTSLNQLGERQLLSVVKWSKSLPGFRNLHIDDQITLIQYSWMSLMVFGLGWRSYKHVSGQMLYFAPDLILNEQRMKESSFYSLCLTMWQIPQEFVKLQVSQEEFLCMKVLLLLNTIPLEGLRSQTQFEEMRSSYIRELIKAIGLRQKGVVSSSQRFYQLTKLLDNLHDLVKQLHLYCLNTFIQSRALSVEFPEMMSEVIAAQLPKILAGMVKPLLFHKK
How it was run: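 HEK 293T PR-UAS-bla reporter cells, 2% charcoal-stripped FBS; 6 hr settle at 37C/5% CO2, compound (DMSO) 16 hr, LiveBLAzer B/G FRET substrate 2 hr RT, fluorescence intensity read.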

[9] = molecular target: Progesterone receptor (Homo sapiens) (UniProt P06401); experiment: qHTS assay to identify small molecule antagonists of the progesterone receptor (PR) signaling pathway (AID 1346795; active = well fitted inhibition curve with a large enough effect in the signal ratio in the repeat runs, not every such curve was filed as active; the % refers to the signal ratio; note: potency is the fitted concentration of half-maximal effect)
How it was run: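 Beta-lactamase reporter, HEK293T PR-UAS-bla line; 2% charcoal-stripped FBS; 6 hr pre-incubation, 37C/5% CO2. Compound + R5020 1 nM final, 16 hr. LiveBLAzer B/G FRET substrate, 2 hr RT; fluorescence intensity read.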

[10] = qHTS assay to identify small molecule antagonists of the progesterone receptor (PR) signaling pathway - cell viability counter screen (AID 1346798); note: nearly all actives have a fitted effect of over 50% in size; note: potency is the fitted concentration of half-maximal effect
How it was run: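 Luminescence readout (CellTiter-Glo, 30 min, RT) of viability in PR-UAS-bla HEK293T cells exposed to compound and R5020 agonist for 16 hr at 37C, 5% CO2; run in the same wells as the beta-lactamase reporter read.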

[11] = qHTS assay to identify small molecule agonists of the progesterone receptor (PR) signaling pathway - cell viability counter screen (AID 1346799; calls by dose curve; note: nearly all actives have a fitted effect of over 45% in size; note: potency is the fitted concentration of half-maximal effect)
How it was run: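 HEK293T PR-UAS-bla, 3,000 cells/well, 2% charcoal-stripped FBS; 6 h settle, compound 16 h at 37C/5% CO2; LiveBLAzer 2 h RT, then CellTiter-Glo 30 min RT, luminescence read.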

[12] = qHTS assay to identify small molecule antagonists of the TGF-beta/Smad signaling pathway - cell viability counter screen (AID 1346824); note: nearly all actives have a fitted effect of over 50% in size; note: potency is the fitted concentration of half-maximal effect
How it was run: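 Cytotoxicity counter-screen run in the same wells as the beta-lactamase Smad reporter read: CellTiter-Glo luminescence after 30 min at room temperature. HEK 293T SBE-bla cells had 5 hr compound exposure at 37 C with TGF-beta1 (0.25 ng/mL stock).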

[13] = qHTS assay to identify small molecule agonists of the TGF-beta/Smad signaling pathway - cell viability counter screen (AID 1346829); note: nearly all actives have a fitted effect of over 45% in size; note: potency is the fitted concentration of half-maximal effect
How it was run: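 After overnight seating at 37 C and 5% CO2, reporter cells got compounds for 5 hr and FRET substrate for 2 hr; cell viability then came from CellTiter-Glo luminescence.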

[14] = qHTS assay to identify small molecule agonists of the TGF-beta/Smad signaling pathway (AID 1346859; active = well fitted activation curve with a large enough effect in the signal ratio in the repeat runs, not every such curve was filed as active; the % refers to the signal ratio; note: series mostly up to about 77 µM)
How it was run: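 Read-out: fluorescence at 460 and 530 nm (405 nm excitation) after a 2 hr room-temperature incubation with beta-lactamase FRET substrate. SBE-bla HEK 293T cells had been treated with test compounds for 5 hr at 37 C.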

[15] = molecular target: Thyrotropin-releasing hormone receptor (Homo sapiens) (UniProt P34981); experiment: qHTS assay to identify small molecule antagonists of the thyrotropin-releasing hormone receptor (TRHR) signaling pathway (AID 1346877; active = well fitted inhibition curve with a large enough effect in the repeat runs, not every such curve was filed as active; note: potency is the fitted concentration of half-maximal effect)
Sequence of Thyrotropin-releasing hormone receptor (Homo sapiens) (P34981 whole entry, looked up): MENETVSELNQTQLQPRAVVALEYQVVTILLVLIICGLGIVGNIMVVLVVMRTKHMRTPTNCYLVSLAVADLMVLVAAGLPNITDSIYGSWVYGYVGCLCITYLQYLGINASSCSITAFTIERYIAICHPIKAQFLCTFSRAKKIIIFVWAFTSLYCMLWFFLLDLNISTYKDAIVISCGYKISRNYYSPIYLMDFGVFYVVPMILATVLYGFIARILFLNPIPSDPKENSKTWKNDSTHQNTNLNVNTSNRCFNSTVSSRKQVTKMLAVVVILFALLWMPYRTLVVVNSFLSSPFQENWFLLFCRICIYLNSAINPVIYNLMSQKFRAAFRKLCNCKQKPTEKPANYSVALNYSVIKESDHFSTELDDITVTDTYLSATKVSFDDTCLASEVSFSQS
How it was run: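 Antagonism is measured as suppression of the calcium response to 1 nM TRH in TRHR-HEK293 cells that have been dye-loaded for 2 h at 37 °C after overnight plating. Each compound is tested at 15 concentrations in triplicate.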

[16] = molecular target: Thyrotropin-releasing hormone receptor (Homo sapiens) (UniProt P34981); experiment: qHTS assay to identify small molecule agonists of the thyrotropin-releasing hormone receptor (TRHR) signaling pathway (AID 1346891; calls by dose curve; note: potency is the fitted concentration of half-maximal effect;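 for activation: HEK293 cells expressing TRHR with calcium dye readout; series mostly up to about 58 µM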)
How it was run: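 HEK293/TRHR cells, 1500 per well, 18 h 37 °C; Ca dye 2 h 37 °C; pin-tool compound addition (agonist mode); kinetic fluorescence 3 min, 1 s reads; 15 concentrations, triplicate.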

[17] = Human pregnane X receptor (PXR) small molecule agonists, qHTS cell viability counter screen (AID 1346977); note: nearly all actives have a fitted effect of over 50% in size; note: potency is the fitted concentration of half-maximal effect
How it was run: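 Fluorescence read-out (CellTiter-Fluor) of viability in PXR-Luc HepG2 cells, multiplexed with the luciferase agonist read. Compounds in DMSO added after 5hr plating; 24hr total exposure at 37C, 5% CO2.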

[18] = Caspase-3/7 induction in HepG2 cells by small molecules, qHTS assay (AID 1346978); note: nearly all actives have a fitted effect of over 15% in size; note: potency is the fitted concentration of half-maximal effect
How it was run: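 Caspase-3/7 induction was measured by Caspase-Glo 3/7 luminescence (30 min, room temperature) after a 17 hr compound exposure of wild-type HepG2 cells seeded at 2,000 per well and pre-incubated 5 hr.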

[19] = molecular target: Androgen receptor (Homo sapiens) (UniProt P10275); experiment: qHTS assay to identify small molecule agonists of the androgen receptor (AR) signaling pathway in the presence of an antagonist (AID 1259381; calls by dose curve; note: nearly all actives have a fitted effect of over 15% in size; note: potency is the fitted concentration of half-maximal effect)
Sequence of Androgen receptor (Homo sapiens) (P10275 whole entry, looked up): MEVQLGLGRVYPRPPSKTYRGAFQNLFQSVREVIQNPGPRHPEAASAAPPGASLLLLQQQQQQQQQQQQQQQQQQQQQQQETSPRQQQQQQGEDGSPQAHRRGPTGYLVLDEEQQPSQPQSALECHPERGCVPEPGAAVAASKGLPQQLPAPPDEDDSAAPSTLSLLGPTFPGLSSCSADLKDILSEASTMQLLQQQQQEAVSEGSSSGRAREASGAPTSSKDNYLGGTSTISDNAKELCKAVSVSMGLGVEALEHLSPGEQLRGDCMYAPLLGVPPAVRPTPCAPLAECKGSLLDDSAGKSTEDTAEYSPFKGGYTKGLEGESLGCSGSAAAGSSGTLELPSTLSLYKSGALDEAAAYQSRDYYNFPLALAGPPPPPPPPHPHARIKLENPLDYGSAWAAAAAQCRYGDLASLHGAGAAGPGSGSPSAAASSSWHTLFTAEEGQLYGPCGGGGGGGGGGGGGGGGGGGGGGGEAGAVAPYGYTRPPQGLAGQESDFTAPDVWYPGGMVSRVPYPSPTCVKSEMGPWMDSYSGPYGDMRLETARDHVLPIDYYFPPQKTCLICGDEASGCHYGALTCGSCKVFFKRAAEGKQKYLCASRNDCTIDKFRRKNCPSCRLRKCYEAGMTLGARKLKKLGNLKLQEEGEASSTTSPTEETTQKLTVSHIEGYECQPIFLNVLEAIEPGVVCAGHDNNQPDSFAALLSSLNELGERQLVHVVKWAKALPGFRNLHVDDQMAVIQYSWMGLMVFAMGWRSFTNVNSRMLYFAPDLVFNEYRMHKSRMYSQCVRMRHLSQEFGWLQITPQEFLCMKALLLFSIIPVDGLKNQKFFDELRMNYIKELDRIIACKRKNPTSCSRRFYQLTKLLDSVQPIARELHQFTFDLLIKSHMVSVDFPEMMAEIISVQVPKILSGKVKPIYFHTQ
How it was run: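 Agonist-mode confirmation screen: human MDA-kb2 cells stably expressing luciferase under an MMTV promoter bearing AR and GR response elements, co-treated with 3.0uM nilutamide (final). Luminescence measured after 16hr compound incubation.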

Measured: Potency

CCN(CC)c1cccc(C)c1
not listed: [19]
inactive: all other assays above

OCCN1CN(CCO)CN(CCO)C1
not listed: [19]
inactive: all other assays above

CC(C)c1ccccc1N
not listed: [19]
inactive: all other assays above

C[C@H]1O[C@@H](O[C@H]2[C@@H](O)C[C@H](O[C@H]3[C@@H](O)C[C@H](O[C@H]4CC[C@@]5(C)[C@H](CC[C@@H]6[C@@H]5C[C@@H](O)[C@]5(C)[C@@H](C7=CC(=O)OC7)CC[C@]65O)C4)O[C@@H]3C)O[C@@H]2C)C[C@H](O)[C@@H]1O
active: [2] 86.4 nM and 95.8 nM | [19] 0.172 µM | [3] 61.2 nM and 76.1 nM | [10] 86.4 nM and 121 nM | [11] 122 nM and 191 nM
inactive: [1] | [7] | [8] | [17] | [18]

Clc1ccc(C(Cn2ccnc2)OCc2c(Cl)cccc2Cl)c(Cl)c1 (stereo unspecified)
active: [2] 29.8 µM | [3] 23.7 µM | [9] 4.22 µM | [10] 5.96 µM | [11] 5.96 µM | [17] 23.7 µM
not listed: [8] | [15] | [16]
inactive: all other assays above

O=C1NCCN1CCN1CCC(c2cn(-c3ccc(F)cc3)c3ccc(Cl)cc23)CC1
active: [1] 15 µM | [2] 13.3 µM | [6] 29.8 µM | [17] 29.8 µM
not listed: [3] | [9] | [10] | [12] | [13] | [18]
inactive: all other assays above

CC(COC(=O)c1ccccc1)OC(=O)c1ccccc1 (stereo unspecified)
not listed: [15] | [16] | [19]
inactive: all other assays above

CCCCCCCCCCCCCCCC
not listed: [10] | [15] | [16] | [17] | [19]
inactive: all other assays above

CN(C)CCOC(c1ccccc1)c1ccccc1 (tested in a mixture with another compound)
active: [2] 69.1 µM
inactive: [1] | [19] | [5] | [6] | [12] | [13] | [14] | [15] | [16] | [18]

CCCOc1sc(C(=O)N2CCC(c3cc(CN)ccc3F)CC2)c(C)c1Br
inactive: [19] | [5]
active: [1] 56 µM | [2] 28.1 µM | [3] 25 µM | [6] 56 µM | [10] 25 µM | [11] 19.9 µM | [12] 50.4 µM | [13] 44.9 µM | [15] 27.6 µM | [16] 31.8 µM | [17] 28.1 µM | [18] 44.5 µM

CCCCCCCC(=O)OCC
not listed: [3] | [4]
inactive: all other assays above

OCCCCl
not listed: [11] | [15] | [16]
inactive: all other assays above

CN1CN(C)CN(C)C1
not listed: [19]
inactive: all other assays above

COC(=O)C1=C(C)NC(C)=C(C(=O)OCCCN2CCC(c3ccccc3)(c3ccccc3)CC2)C1c1cccc([N+](=O)[O-])c1 (stereo unspecified)
inactive: [19] | [5] | [12] | [14] | [15] | [16]
active: [1] 29.8 µM | [2] 23.7 µM | [3] 23.7 µM | [9] 18.8 µM | [10] 18.8 µM | [11] 13.3 µM | [17] 26.6 µM

Cc1c(C(=O)O)cccc1[N+](=O)[O-]
not listed: [4] | [10] | [11] | [17] | [19]
inactive: all other assays above
